Hits are enriched below; roughly 4% of the tested compounds scored in any of these assays.
TWEAK-Fn14 inh: blocks TWEAK-Fn14 interaction in a reporter cell assay; TWEAK-stimulated Fn14 reporter cells, luciferase luminescence, 8 h; inhibition, % at 10 µM; 2% of 360,000 active; in the data active = inhibition above about 50%
HIF-2a inh: blocks HIF-2a reporter activity; 0.72% of 360,000 active; AID 624352; inhibition, % at 18.8 µM; 786-0 RCC cells HIF-2a reporter, luciferase luminescence, overnight;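 active = inhibition of the luminescence signal of 40% or more relative to plate controls, in a single-dose primary screen at 18.75 µM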
CF NFkB inh: blocks PAF-induced NF-kB reporter in cystic fibrosis cells. KKLEB NF-kB-GFP reporter, GFP fluorescence overnight. inhibition, % at 5 µM. 0.86% of 360,000 active. AID 588850;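 active = at least 50% inhibition at 5 µM, scaled per plate between neutral and stimulator controls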;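 also: PAF is a Pseudomonas aeruginosa culture filtrate used as stimulus; plate controls were PAF-stimulated DMSO wells for no effect and unstimulated DMSO wells for full effect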
KKLEB cytotox: reduces viability of KKLEB cystic fibrosis airway cells; KKLEB CF airway cells viability, ATPlite luminescence, overnight; active compounds read low; cells stimulated with P. aeruginosa culture filtrate; activity change (cytotoxicity), % at 5 µM; 0.36% of 360,000 active;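 active = corrected activity change at or below -50% at 5 µM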
TROY signal inh: inhibitors of TROY-dependent NF-kB signaling. AID 1347056. Q293 LMP1-TROYcd NF-kB luciferase reporter, 4 h. inhibition, % at 10 µM. 0.98% of 360,000 active;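 active = compounds whose plate-normalised and pattern-corrected inhibition of the luciferase reporter signal at the single screening dose is 50% or more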
Peg3 prom inh-1: inhibitors of Peg3 promoter | AID 588405 | HeLa PEG-Prom luciferase reporter, luminescence, overnight | inhibition, % at 20 µM | 1.7% of 360,000 active;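 active = inhibition of at least 50% at 20 µM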
Peg3 prom inh-2: Peg3 promoter inhibition confirmation | shares compounds with Peg3 prom inh-1 | HeLa PEG-Prom luciferase reporter, luminescence, overnight | inhibition, % at 20 µM | 84% of 1,300 active;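 active = at 20 µM dose, 40% or more inhibition averaged across four replicates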
CF NFkB conf: confirmation of cystic fibrosis induced NF-kB inhibitors; 64% of 1,300 active; shares compounds with CF NFkB inh; KKLEB CF airway cells, PAF-induced NF-kB-GFP fluorescence, overnight; inhibition, % at 5 µM; in the data active = inhibition above about 40%;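 also: stimulus PAF is a Pseudomonas aeruginosa filtrate and not platelet activating factor; plate controls were DMSO wells with stimulus for no effect and unstimulated DMSO wells for full effect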
Mdm2-MdmX confirm: confirmation of inhibitors of human Mdm2/MdmX interaction, set 2 | shares compounds with HIF-2a inh | SaOS-2 split-luciferase Mdm2/MdmX complementation, luminescence | inhibition, % at 8 µM | 99% of 740 active;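 active = mean inhibition of the luminescence signal across two replicates at or above 26 percent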
Target sequence (O15151 whole entry, looked up): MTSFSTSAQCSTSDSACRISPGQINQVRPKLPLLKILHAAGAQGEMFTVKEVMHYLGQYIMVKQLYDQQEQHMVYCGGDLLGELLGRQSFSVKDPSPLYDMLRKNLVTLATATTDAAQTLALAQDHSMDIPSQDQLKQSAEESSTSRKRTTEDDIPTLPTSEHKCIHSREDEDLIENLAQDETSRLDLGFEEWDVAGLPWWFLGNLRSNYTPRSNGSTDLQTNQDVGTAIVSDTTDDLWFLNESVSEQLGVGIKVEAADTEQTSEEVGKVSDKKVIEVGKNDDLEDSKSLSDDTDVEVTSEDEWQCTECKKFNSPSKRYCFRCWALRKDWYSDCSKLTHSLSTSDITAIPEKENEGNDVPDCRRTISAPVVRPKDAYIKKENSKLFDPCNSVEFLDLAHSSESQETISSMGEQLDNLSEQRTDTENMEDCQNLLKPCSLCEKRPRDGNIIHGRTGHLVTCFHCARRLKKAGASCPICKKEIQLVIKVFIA
Target sequence (Q00987 whole entry, looked up): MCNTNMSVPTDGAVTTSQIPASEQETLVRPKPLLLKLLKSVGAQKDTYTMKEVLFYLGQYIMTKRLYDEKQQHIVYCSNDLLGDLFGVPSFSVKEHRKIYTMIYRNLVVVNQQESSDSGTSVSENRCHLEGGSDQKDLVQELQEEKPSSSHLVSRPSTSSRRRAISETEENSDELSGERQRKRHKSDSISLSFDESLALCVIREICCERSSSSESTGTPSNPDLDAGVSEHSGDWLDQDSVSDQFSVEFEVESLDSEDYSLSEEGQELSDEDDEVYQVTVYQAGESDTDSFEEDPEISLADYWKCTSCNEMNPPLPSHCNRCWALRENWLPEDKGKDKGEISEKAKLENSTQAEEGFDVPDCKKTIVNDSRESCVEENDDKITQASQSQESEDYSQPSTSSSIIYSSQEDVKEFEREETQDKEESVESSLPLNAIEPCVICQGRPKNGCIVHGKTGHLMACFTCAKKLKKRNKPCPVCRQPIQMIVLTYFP
HIF-2a inh conf: confirmation of HIF-2a inhibitors | shares compounds with HIF-2a inh | 786-0 RCC cells, HIF-2a luciferase reporter luminescence, overnight | inhibition, % at 18.8 µM | 56% of 1,800 active | AID 651580;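 active = mean inhibition across four replicates of at least 40 percent at the single tested concentration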
HIF-1a cs: HIF-1a inhibition counter-screen for HIF-2a hits; shares compounds with HIF-2a inh; MiaPaCa-2 HIF-1a luciferase reporter, desferoxamine, overnight; inhibition, % at 18.8 µM; 72% of 1,800 active; AID 651589;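 active = mean inhibition of the reporter signal across four replicates at the single tested dose of 50% or more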
An asterisk follows results filed as active; . = no result given.

SMILES | TWEAK-Fn14 inh | HIF-2a inh | CF NFkB inh | KKLEB cytotox | TROY signal inh | Peg3 prom inh-1 | Peg3 prom inh-2 | HIF-2a inh conf | HIF-1a cs | others
Nc1sc(Cc2ccccc2)cc1C(=O)c1c(-c2ccccc2)[nH]c2ccccc12 | . | 18 | . | . | . | . | . | . | .
CCCC[C@@H]1CNC(=O)C(=O)N1CCc1cccc(F)c1 | 16 | 17 | . | . | 3 | . | . | . | .
CC(C)C(=O)NNC(=O)c1c(O)c2ccccc2[nH]c1=O | 1 | -1 | -10 | 6 | 8 | 11 | . | . | .
C=C1CC2(OC1=O)c1ccccc1CCc1ccccc12 | 34 | 90* | 89* | -85* | 51* | 97* | 97* | 98* | 107*
COC(CNC(=O)CCc1c(C)nc2c(c(C)nn2-c2ccc(C)cc2)c1C)OC | 20 | 2 | 4 | 0 | -8 | -3 | . | . | .
COCCn1c(C)cc(C(=O)CSc2nnc3ccccn23)c1C | -13 | 44* | 7 | -7 | 26 | 64* | 54* | 76* | 49
CCN(CC)c1ccc(S(=O)(=O)N2CCOCC2)cc1NC(=O)CNCc1cccc(Cl)c1 | 1 | 31 | -10 | 12 | 2 | 29 | . | . | .
COc1ccc(C(=O)NCC(=O)OCCOc2ccc(Cl)cc2)cc1OC | -18 | -5 | -9 | -18 | 8 | 8 | . | . | .
COc1ccc(C(=O)Nc2nc3ccccc3s2)c(OC)c1 | 105* | 92* | 0 | -88* | 85* | 107* | 99* | . | . | Mdm2-MdmX confirm=97*
N#Cc1cccnc1N1CCN(C(c2ccnc3ccccc23)c2nnnn2-c2ccc3c(c2)OCCO3)CC1 (stereo not given) | 16 | -6 | . | . | 15 | . | . | . | .
CCN(c1ccccc1)S(=O)(=O)c1ccc(C(=O)Nc2ccncc2)cc1 | 16 | 17 | 2 | -9 | 14 | 29 | . | . | .
CC(=O)c1c(NCCc2ccccc2)nc(=S)n(-c2ccccc2)c1C | -21 | 92* | -16 | 13 | -4 | 101* | 99* | -11 | 20
Nc1cc2c3c(cccc3c1)C(=O)N(CCN1CCCC1)C2=O | -18 | 54* | -113 | -2 | -12 | 107* | 95* | 19 | 102*
Cc1ccc(S(=O)(=O)Nc2ccccc2F)cc1C(=O)OC(C)C(=O)N1CCOCC1 (stereo not given) | -4 | 4 | -3 | 4 | -10 | 6 | . | . | .
COc1ccc(NC(=O)Nc2nnc(-c3cccs3)s2)cc1 | -33 | -251 | -6 | 3 | -59 | -182 | . | . | .
CCCCCCCCn1ccc(=N)cc1 | -6 | 10 | 2 | 7 | 0 | 9 | . | . | .
CCn1cc(/C=C(\NC(=O)c2ccccc2)C(=O)NCCN2CCOCC2)c2ccccc21 | -6 | 18 | 6 | -6 | 11 | 6 | . | . | .
CCOC(=O)Cc1c(-c2cccc(Br)c2)nc2c3ccccc3ccn12 | -8 | -102 | . | . | -52 | . | . | . | .
NC(=S)N=Nc1c(O)n(CCCl)c2ccc(Br)cc12 | -35 | 11 | 11 | -7 | 20 | 21 | . | . | .
O=C(Nc1ccc(N2CCOCC2)cc1)c1cnsn1 | 95* | 75* | 4 | -8 | 72* | 101* | 74* | 88* | 84*
CN(CCC#N)C(=O)COC(=O)c1ccccc1C(=O)c1ccc(Cl)c([N+](=O)[O-])c1 | 30 | 43* | 76* | -28 | 55* | 95* | 33 | 0 | 68* | CF NFkB conf=97*
Cc1ccc2nc(NC(=O)c3ccccn3)sc2c1 | 98* | 80* | -5 | -67* | 86* | 106* | 96* | 89* | 80* | Mdm2-MdmX confirm=102*
O=C(Nc1ccc2c3c(cccc13)CC2)c1ccccc1 | -29 | -167 | 0 | -7 | -59 | -133 | . | . | .
O=C1c2cccc3cc([N+](=O)[O-])cc(c23)C(=O)N1CCN1CCCC1 | -43 | -50 | -190 | -20 | -27 | 112* | 99* | . | . | Mdm2-MdmX confirm=101*
Cc1ccc(NC(=O)Cn2cnc(C(=O)Nc3ccc(C)c(C)c3)n2)cc1C | -16 | 8 | 20 | -20 | -11 | 21 | . | . | .
SMILES | TWEAK-Fn14 inh | HIF-2a inh | CF NFkB inh | KKLEB cytotox | TROY signal inh | Peg3 prom inh-1 | Peg3 prom inh-2 | HIF-2a inh conf | HIF-1a cs | others
C/C(=N/NC(=O)c1cc(C2CC2)[nH]n1)c1cccs1 | 89* | 49* | 14 | -12 | 2 | 63* | 47* | 67* | 16
Cc1cc(C)cc(C(O)c2ncc(-c3ccccc3)[nH]2)c1 (stereo not given) | 2 | 5 | 6 | 7 | 1 | 9 | . | . | .
Cc1nc2ccc(NC(=O)CCC3CCCC3)cc2s1 | -14 | -225 | 12 | -6 | -52 | -281 | . | . | .
CCSc1nc2ccccc2n1C(=O)/C=C\c1ccc(OC)c(OC)c1 | 91* | 86* | 82* | 3 | 36 | 106* | 94* | 31 | 103* | Mdm2-MdmX confirm=102*
O=C(NCCc1ccccc1F)c1ccc2c(c1)OCCO2 | 108* | 91* | 2 | -26 | 86* | 106* | 93* | 96* | 101* | Mdm2-MdmX confirm=96*
CC(=O)N1CCCC(c2cc(C(=O)Nc3ccccc3)no2)C1 (stereo not given) | 101* | 72* | -26 | -8 | 80* | 65* | 73* | 82* | 60*
COc1cccc(-c2oc3c(c2-c2ccc(OC)nc2)C(O)CCC3)c1 (stereo not given) | -14 | -49 | . | . | -4 | . | . | . | .
CS(=O)(=O)c1ccc(-c2cn3cc(C(=O)O)ccc3n2)cc1 | 15 | 48* | -13 | -7 | -16 | 65* | 44* | 46* | -20
CCCN1C=CC(=C2C(=O)c3ccccc3C2=O)C=C1 | 71* | 90* | -4 | -61* | 73* | 105* | 94* | . | . | Mdm2-MdmX confirm=99*
CCOC(=O)c1c(C)oc2c(F)c(F)c(F)c(F)c2c1=O | -6 | 64* | 37 | -10 | 3 | 105* | 99* | 66* | 100*
CC(=O)c1cccn1S(=O)(=O)c1ccccc1 | 2 | 13 | -3 | 2 | 15 | 1 | . | . | .

Screens (PubChem)
